Results reported in PubChem BioAssay AID1628 (Sanford-Burnham Center for Chemical Genomics, 2009).
Hit rate of the full screen: of about 190,000 compounds, about 930 (0.49%) were called active. This is one part of the list. Potency and affinity values are given separately. A number with no mark means an inactive call.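 The calls were made as follows: active = z-score of insulin promoter reporter brightness in nuclei below -3 at 5 µM, with at least 500 cells counted; inconclusive = wells with under 500 cells, flagged as toxic or sparse; inactive = the rest.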

Experiment: insulin promoter down-regulators in MIN6 cells, imaging, high-content screening, mouse beta cells (AID 1628)
Conditions: MIN6 insulin promoter GFP reporter, at 5 µM, hits give low values
In the case of CCCCn1c(O)c(C(=O)/C=C/c2c[nH]c3ccccc23)c(=O)[nH]c1=O, the z-score is reported as 12.4. O=C(/C=C/c1c[nH]c2ccccc12)c1c(O)n(CCc2ccccc2)c(=O)[nH]c1=O showed a z-score of 16. For CC(C)[C@H]1C(=O)O[C@H](C(C)C)C(=O)N(C)[C@@H](C(C)C)C(=O)O[C@H](C(C)C)C(=O)N(C)[C@@H](C(C)C)C(=O)O[C@H](C(C)C)C(=O)N1C, the z-score was -4.32 (active). For CCN(CC)c1ccc(/C=N/c2sc3c(c2C#N)C2CCN3CC2)c(O)c1, the z-score was 16.8. CCC(=O)c1ccc(OC)c(OC)c1 gave a z-score of -0.74. In the case of O=C(O)c1cccc2nc3ccccc3nc12, the z-score is reported as -0.32. Work on CN1/C(=C\C=C2C(=O)NC(=S)NC2=O)C(C)(C)c2ccccc21 yielded a z-score of 14.4. Compound Cn1c(=O)c2c(ncn2CCCl)n(C)c1=O has a z-score of 0.35. O=c1cc(C(F)(F)F)c2cc3c4c(c2o1)CCCN4CCC3 gave a z-score of 17.3. In the case of NC(=O)OCCSc1nnc(-c2cccc(C(N)=S)c2)o1, the z-score is reported as 1.36. For O=[N+]([O-])c1ccc(NCc2ccccc2)c2nonc12, the z-score was 13.4. Work on c1ccc2c(N3CCNCC3)nsc2c1 yielded a z-score of 3.06. For CCn1nc(/C=C/c2ccccc2)nc2c(=O)n(C)c(=O)nc1-2, the z-score was -4.69 (active). With Cc1cc([N+](=O)[O-])c2ccccc2[n+]1[O-] the z-score was -6.12 (active). For COc1ccccc1CN1CCN(C(=O)COc2ccccc2)CC1, the z-score was -4.58 (active). For COc1ccc(-c2cc(-c3ccccc3)[n+](C)c(-c3ccccc3)c2)cc1, the z-score was -4.19 (active). In the case of CN1C(=O)C(=Cc2ccc(N3CCCCC3)o2)C(=O)N(C)C1=S, the z-score is reported as 4.86. For O=C1Nc2ccc(Br)cc2C(c2ccccc2Cl)=NC1O (stereo unspecified), the z-score was -0.25. Compound CN1CCN(c2ccc(/C=C3\C(=O)NC(=S)N(c4cccc(Br)c4)C3=O)o2)CC1 has a z-score of 3.97. CC1CCCC(C2(O)C(=O)Nc3ccccc32)C1=O (stereo unspecified) showed a z-score of 5.61. With COc1ccc(Cl)cc1NC1=NCC(C)S1 (stereo unspecified) the z-score was -4.13 (active). In the case of COc1ccc(OCC(=O)N2CCN(C3CCC(c4ccccc4)CC3)CC2)cc1 (stereo unspecified), the z-score is reported as -4.73 (active). CC(C)N1CCN(Cc2cccc([N+](=O)[O-])c2)CC1 showed a z-score of 2.53. CC1=NCCc2c1[nH]c1ccccc21 gave a z-score of -0.55. In the case of CN1C2CCC1CC(=NO)C2, the z-score is reported as 0.21. O=C(/C=C/c1ccccc1)NCCc1cnc[nH]1 gave a z-score of -0.29.
